# Reference: the supplement of paper PMC9794691
# Columns and labels:
# H1975 [1] = assay: area under confluence curve of compound monotherapy; compare to DMSO control AUC of the same experiment (AUC (confluence x time, arbitrary))
# How it was run: (§1)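 EGFR-mutant adenocarcinoma lines (RPMI 1640, 10% FBS, 37 °C, 5% CO2) were seeded at 20,000–30,000 cells/well in 48-well plates and next day given test compound alone at one dose (highest with <50% parental inhibition, or 1 uM), refreshed after PBS washes every 3–4 days, then drug-free from DTP stage (10–21 days). IncuCyte confluence was tracked until EGFR-inhibitor-only wells regrew. Area under the confluence curve came from Prism (median of triplicates where run), beside same-experiment vehicle AUC.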
# HCC2279 [2] = assay: as above
# How it was run: as §1
# HCC2935 [3] = assay: as above
# How it was run: as §1
# HCC4006 [4] = assay: as above
# How it was run: as §1
# HCC827 [5] = assay: as above
# How it was run: as §1
# II-18 [6] = assay: as above
# How it was run: as §1
# H1975 [7] = assay: area under confluence curve of osimertinib + compound combination regimen (DTP regrowth); compare to osimertinib-only DTP control AUC of the same experiment (AUC (confluence x time, arbitrary)); details: test compound dose 100 nM, DMSO control AUC in same experiment: 14522
# How it was run: (§2)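 The area under the IncuCyte confluence–time curve, calculated in Prism and taken as the median of triplicates where available, is the value reported. It was measured in EGFR-mutant NSCLC lines that received the EGFR inhibitor either alone, followed by a test compound, or together with a fixed-dose test compound until the persister stage (10–21 days) and then drug-free medium. Medium was refreshed every 3–4 days until the inhibitor-only wells were confluent again.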
# HCC2279 [8] = assay: as above; details: test compound dose 100 nM, DMSO control AUC in same experiment: 27284
# How it was run: as §2
# HCC2935 [9] = assay: as above; details: test compound dose 100 nM, DMSO control AUC in same experiment: 11459
# How it was run: as §2
# HCC4006 [10] = assay: as above; details: test compound dose 100 nM, DMSO control AUC in same experiment: 10921
# How it was run: as §2
# HCC827 [11] = assay: as above; details: test compound dose 100 nM, DMSO control AUC in same experiment: 48895
# How it was run: as §2
# II-18 [12] = assay: as above; details: test compound dose 100 nM, DMSO control AUC in same experiment: 13556
# How it was run: as §2
# [13] = 1000 nM, DMSO control AUC in same experiment: 15857
# [14] = 1000 nM, DMSO control AUC in same experiment: 14404
# [15] = 1000 nM, DMSO control AUC in same experiment: 19215
# [16] = 1000 nM, DMSO control AUC in same experiment: 18415
# [17] = 1000 nM, DMSO control AUC in same experiment: 21320
# [18] = 1000 nM, DMSO control AUC in same experiment: 11834
structure (smiles),measurement,setting,value
COc1cc(CCc2cc(NC(=O)c3ccc(N4CC(C)NC(C)C4)cc3)n[nH]2)cc(OC)c1 (stereo not drawn),area under confluence curve,"H1975 [1]; 1000 nM, DMSO control AUC in same experiment: 14522",17400
same,area under confluence curve,"HCC2279 [2]; 1000 nM, DMSO control AUC in same experiment: 29252",28700
same,area under confluence curve,"HCC2935 [3]; 1000 nM, DMSO control AUC in same experiment: 11459",11000
same,area under confluence curve,"HCC4006 [4]; 1000 nM, DMSO control AUC in same experiment: 16794",15300
same,area under confluence curve,"HCC827 [5]; 1000 nM, DMSO control AUC in same experiment: 43928",46400
same,area under confluence curve,"II-18 [6]; 1000 nM, DMSO control AUC in same experiment: 23373",19700
C[C@@]1(C(=O)Nc2ccc(F)nc2)CCCN1c1nc(Nc2cc(C3CC3)n[nH]2)c2cccn2n1,area under confluence curve,"H1975 [1]; 100 nM, DMSO control AUC in same experiment: 16540",17600
same,area under confluence curve,"HCC2279 [2]; 100 nM, DMSO control AUC in same experiment: 14404",15900
same,area under confluence curve,"HCC2935 [3]; 100 nM, DMSO control AUC in same experiment: 19215",20700
same,area under confluence curve,"HCC4006 [4]; 100 nM, DMSO control AUC in same experiment: 18415",20100
same,area under confluence curve,"HCC827 [5]; 100 nM, DMSO control AUC in same experiment: 21320",21300
same,area under confluence curve,"II-18 [6]; 100 nM, DMSO control AUC in same experiment: 11834",9980
C[C@@H](Oc1cc(-c2cnn(C3CCNCC3)c2)cnc1N)c1c(Cl)ccc(F)c1Cl [Crizotinib],area under confluence curve,H1975 [1]; [13],9870
same,area under confluence curve,HCC2279 [2]; [14],13900
same,area under confluence curve,HCC2935 [3]; [15],19300
same,area under confluence curve,HCC4006 [4]; [16],16500
same,area under confluence curve,HCC827 [5]; [17],19500
same,area under confluence curve,II-18 [6]; [18],6690
Cc1nc(Nc2ncc(C(=O)Nc3c(C)cccc3Cl)s2)cc(N2CCN(CCO)CC2)n1 [Dasatinib],area under confluence curve,"H1975 [1]; 100 nM, DMSO control AUC in same experiment: 14522",4980
same,area under confluence curve,"HCC2279 [2]; 100 nM, DMSO control AUC in same experiment: 29252",28300
same,area under confluence curve,"HCC2935 [3]; 100 nM, DMSO control AUC in same experiment: 13875",10400
same,area under confluence curve,"HCC4006 [4]; 100 nM, DMSO control AUC in same experiment: 16638",11900
same,area under confluence curve,"HCC827 [5]; 100 nM, DMSO control AUC in same experiment: 30859",25600
same,area under confluence curve,"II-18 [6]; 30 nM, DMSO control AUC in same experiment: 11408",10100
CCN1CCN(Cc2ccc(Nc3ncc(F)c(-c4cc(F)c5nc(C)n(C(C)C)c5c4)n3)nc2)CC1 [Abemaciclib] + C=CC(=O)Nc1cc(Nc2nccc(-c3cn(C)c4ccccc34)n2)c(OC)cc1N(C)CCN(C)C [osimertinib],area under confluence curve,"H1975 [7]; dosing schedule: sequential, osimertinib-only DTP control AUC in same experiment: 12533",8980
same,area under confluence curve,"H1975 [7]; dosing schedule: upfront, osimertinib-only DTP control AUC in same experiment: 18969",5060
same,area under confluence curve,"HCC2279 [8]; dosing schedule: sequential, osimertinib-only DTP control AUC in same experiment: 5698",4410
same,area under confluence curve,"HCC2279 [8]; dosing schedule: upfront, osimertinib-only DTP control AUC in same experiment: 30623",12700
same,area under confluence curve,"HCC2935 [9]; dosing schedule: sequential, osimertinib-only DTP control AUC in same experiment: 9121",4760
same,area under confluence curve,"HCC2935 [9]; dosing schedule: upfront, osimertinib-only DTP control AUC in same experiment: 12748",9300
same,area under confluence curve,"HCC4006 [10]; dosing schedule: sequential, osimertinib-only DTP control AUC in same experiment: 14882",8540
same,area under confluence curve,"HCC4006 [10]; dosing schedule: upfront, osimertinib-only DTP control AUC in same experiment: 18913",4990
same,area under confluence curve,"HCC827 [11]; dosing schedule: sequential, osimertinib-only DTP control AUC in same experiment: 18675",6450
same,area under confluence curve,"HCC827 [11]; dosing schedule: upfront, osimertinib-only DTP control AUC in same experiment: 25542",7890
same,area under confluence curve,"II-18 [12]; dosing schedule: sequential, osimertinib-only DTP control AUC in same experiment: 3520",1010
same,area under confluence curve,"II-18 [12]; dosing schedule: upfront, osimertinib-only DTP control AUC in same experiment: 6532",2540
NC1(C(=O)N[C@@H](CCO)c2ccc(Cl)cc2)CCN(c2nc[nH]c3nccc2-3)CC1 [Capivasertib],area under confluence curve,"H1975 [1]; 300 nM, DMSO control AUC in same experiment: 26010",22500
same,area under confluence curve,"HCC2279 [2]; 300 nM, DMSO control AUC in same experiment: 29252",28500
same,area under confluence curve,"HCC2935 [3]; 300 nM, DMSO control AUC in same experiment: 11459",6510
same,area under confluence curve,"HCC4006 [4]; 300 nM, DMSO control AUC in same experiment: 16794",16700
same,area under confluence curve,"HCC827 [5]; 300 nM, DMSO control AUC in same experiment: 27404",28500
same,area under confluence curve,"II-18 [6]; 300 nM, DMSO control AUC in same experiment: 13556",11600
Cc1nc(N2CCC3(CC2)CO[C@@H](C)[C@H]3N)c(CO)nc1-c1cccc(Cl)c1Cl,area under confluence curve,H1975 [1]; [13],17200
same,area under confluence curve,HCC2279 [2]; [14],12100
same,area under confluence curve,HCC2935 [3]; [15],19100
same,area under confluence curve,HCC4006 [4]; [16],19200
same,area under confluence curve,HCC827 [5]; [17],14900
same,area under confluence curve,II-18 [6]; [18],3600
